# Source: PubChem BioAssay (NCI)
# Compounds without any hit were thinned out: in the full panel of roughly 83,000, 20% have a hit.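 48-hour exposure, single concentration, 96-well plates; percent growth endpoint where 0 means no net growth. Active: below 10.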 Unmarked numbers belong to inactive results. Calls of active or inactive are those of the source.
# Key:
# Assay in all cases: NCI-60 one-dose screen, 48 h (100 = growth as untreated, 0 = no growth, -100 = all killed)
# Settings in all cases: 10 µM unless noted
# [1] = test system: SK-MEL-2 melanoma
# [2] = test system: EKVX NSCLC
# [3] = test system: SN12C renal
# [4] = test system: UO-31 renal
# [5] = test system: TK-10 renal
# [6] = test system: ACHN renal
# [7] = test system: CAKI-1 renal
# [8] = test system: A498 renal
# [9] = test system: CCRF-CEM leukemia
# [10] = test system: MOLT-4 leukemia
SMILES,growth [1] [%],growth [2],growth [3],growth [4],growth [5],growth [6],growth [7],growth [8],growth [9],growth [10]
CCCCCCNC(=O)Oc1ccc(/C(=C(\C)c2ccc(Cl)cc2)c2ccc(OCCN3CCCCC3)cc2)cc1,86.4,52.8%,55.9%,32.6%,89.6%,76.3%,63.8%,76.1%,34%,10.9%
N[C@@H](Cc1ccccc1)[C@@H](O)C(=O)NCc1ccc(F)cc1,117,103%,93.4%,90.8%,105%,108%,91.3%,96.2%,111%,109%
Oc1ccc(CCl)c2cccnc12,81.2,51.6%,77%,45.3%,104%,64.1%,88.8%,101%,31.8%,82.6%
O=c1[nH][n+](-c2ccc(Br)cc2)no1,55.8,60.8%,66.7%,22.7%,63.8%,37.8%,18.5%,93.8%,55.1%,41.5%
COc1ccc2[nH]c(-c3ccccc3)c(/C=C(\C#N)S(=O)(=O)c3ccccc3)c2c1,87,56.7%,67%,70.2%,92.4%,71.6%,76.6%,57.2%,36.2%,17.4%
O=C(Nc1ccc(OS(=O)(=O)c2ccc(F)cc2)cc1)c1ccc(Cl)cc1,90.6,101%,95.7%,92.5%,95.6%,103%,105%,82.9%,98.7%,89.1%
CCCCCCn1c(-c2ccc(C(=O)O/N=C(\N)c3ccc4c(c3)OCO4)cc2)nc(-c2ccccc2)c1-c1ccccc1,70.9,-33.5% (active),-7.53% (active),-89.2% (active),-9.77% (active),-88.2% (active),-21.3% (active),37.2%,-34.4% (active),0.83% (active)
Cn1cc(-c2cc3ncnc(Nc4ccc(CC(=O)Nc5cc(C(C)(C)C)on5)cc4)c3s2)cn1,14,60.2%,15.4%,11%,17.8%,14.1%,9.29% (active),-18.6% (active),10.8%,17.4%
O=C1c2cccc3cccc(c23)C(=O)N1N1C(=O)c2cccc3c(NC4CCCCC4)ccc(c23)C1=O,105,89.3%,91.7%,66.3%,126%,92.2%,79.9%,95.5%,89.1%,89.6%
CS(=O)(=O)N(c1cc(-c2ccc3ncnc(Nc4ccc(F)c(Cl)c4)c3c2)cnc1Cl)S(C)(=O)=O,27.3,26.3%,31.6%,17.1%,19%,35.5%,31.9%,-30.8% (active),18.4%,6.91% (active)
Cc1oc2nc[nH]c(=O)c2c1C(=O)/C=C/c1ccc(Br)cc1,11.9,19.7%,1.76% (active),19.4%,40.9%,1.43% (active),28.4%,23.7%,6.65% (active),8.42% (active)
CCCCC1CCCC12NC(=O)NC2=O (stereo not given),100,107%,96%,85.1%,92.7%,99.4%,107%,98.3%,101%,122%
COc1ccc2c(c1OC)C(=O)O[C@H]2[C@H]1c2c(cc3c(c2OC)OCO3)CCN1C,106,95.4%,100%,85.9%,122%,95.8%,80.3%,93.1%,101%,116%
